Rows were chosen to be rich in hits. Some 9.6% of all compounds tested hit in one or more screens of this group.
DAT uptake mod: changed human dopamine transporter uptake under cocaine IC80 | Q01959 | LLC-PK1 hDAT cells, [14C]-dopamine uptake with cocaine IC80; actives deviate in either direction | B-score at 10 µM | hit rate 1.3% among 110,000;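 active = Z score or B-score, a plate-position-corrected score, falls beyond the plate's 99.7% confidence bounds, in either direction; inactive = both scores lie inside the 99.7% bounds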;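 also: scored against the spread of the other compound wells on the same plate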
PLAP activator: activates human placental alkaline phosphatase; activation fold at 20 µM; AID 696; purified PLAP enzyme, luminescent substrate read-out; stronger effect = higher value; hit rate 1.2% among 96,000; in the data active = activation fold above about 2
Target sequence (P05187 whole entry, looked up): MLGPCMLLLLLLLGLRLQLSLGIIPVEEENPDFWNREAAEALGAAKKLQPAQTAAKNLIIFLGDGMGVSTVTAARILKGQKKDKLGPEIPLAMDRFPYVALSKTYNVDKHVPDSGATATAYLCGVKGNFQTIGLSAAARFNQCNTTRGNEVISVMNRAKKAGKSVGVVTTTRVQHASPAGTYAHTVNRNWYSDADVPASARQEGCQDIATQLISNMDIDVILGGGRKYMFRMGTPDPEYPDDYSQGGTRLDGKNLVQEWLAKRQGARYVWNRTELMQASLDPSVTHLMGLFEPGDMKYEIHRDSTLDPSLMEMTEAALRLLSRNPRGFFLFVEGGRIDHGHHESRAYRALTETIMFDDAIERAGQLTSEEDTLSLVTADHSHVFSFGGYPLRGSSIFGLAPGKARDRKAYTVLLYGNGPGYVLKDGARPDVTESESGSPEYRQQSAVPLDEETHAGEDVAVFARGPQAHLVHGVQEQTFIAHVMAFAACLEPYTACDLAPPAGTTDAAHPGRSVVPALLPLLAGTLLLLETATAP
PostGolgi yeast: growth inhibition of a yeast mutant, post-Golgi transport screen. post-Golgi transport phenotypic cell assay. inhibition, % at 10 µM. hit rate 0.9% among 98,000;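 also: yeast cells grown in 1536-well plates; yeast grown about 18 h at 30C before absorbance read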
PostGolgi ctrl: yeast control strain growth, post-Golgi counter-screen. efflux-deficient yeast background strain, growth absorbance A615, 16 h. AID 738. hit rate 5% among 98,000. inhibition, % at 10 µM
Cav32 inh: human Cav3.2 channel inhibition, primary screen; O95180; Cav3.2-expressing cells, Fluo-4 calcium fluorescence FDSS; stronger effect = lower value; B-score at 10 µM; hit rate 4% among 100,000; AID 449739;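 active = single-dose well whose peak fluorescence ratio is a statistical outlier from its plate by either plate-standardised score or position-corrected B-score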
Numbers without * were called inactive. Rule as the data show it, unless noted: active = inhibition above about 30%; inactive = the rest.

O=S(=O)(c1ccc(Br)s1)N1CCN(c2ccccn2)CC1 was read as DAT uptake mod -0.00544, PLAP activator 0.8, PostGolgi yeast 1.6, PostGolgi ctrl 51.2* and Cav32 inh -1.55.
`c1cncc(-c2nc(N3CCCCCC3)c3ccccc3n2)c1` gave PLAP activator 1.3, PostGolgi yeast -9.5 and PostGolgi ctrl 66.2*.
For O=c1[nH]c(NCCO)nc2c1C1(CCCCC1)Cc1ccccc1-2 the results were DAT uptake mod 0.144, PLAP activator 0.8, PostGolgi yeast -1.7, PostGolgi ctrl 30.6* and Cav32 inh -2.76.
For COC(=O)CCC(=O)OC1(C)C(=O)C=C2C=C(C3CC3)N(Cc3ccccc3)C=C2C1=O (stereo not given) the results were DAT uptake mod -2.31* and Cav32 inh 1.1.
For Cn1cc(C(=O)NCN2CCCCC2)c2ccccc21 the results were PLAP activator 1, PostGolgi yeast -7.4 and PostGolgi ctrl 10.6.
Screening Cc1ccccc1N/C(SCc1ccc(Cl)cc1)=C(/C#N)C(=O)NCc1ccco1 returned DAT uptake mod 0.407, PLAP activator 1.1, PostGolgi yeast -1.4, PostGolgi ctrl 11.4 and Cav32 inh -5.48*.
`CCc1ccc2c(c1)/C(=C/C(=O)c1cccs1)C(=O)N2` gave DAT uptake mod -0.937, PLAP activator 0.7, PostGolgi yeast 76.0*, PostGolgi ctrl 87.2* and Cav32 inh 1.44.
O=C(C1CCC(=O)N1Cc1ccccc1Cl)N1CCN(c2ccc(F)cc2)CC1 (stereo not given) was read as DAT uptake mod -1.21, PLAP activator 1.2, PostGolgi yeast -5.8, PostGolgi ctrl 3.2 and Cav32 inh -0.16.
`COCCOC(=O)C1=C(C)NC2=C(C(=O)CC(C)(C)C2)C1c1cc2c(cc1Br)OCO2` (stereo not given) gave DAT uptake mod -0.0724, PLAP activator 1.7 and Cav32 inh 0.239.
`O=c1c2cnn(-c3ccc(F)cc3)c2ncn1Cc1ccccn1` gave DAT uptake mod 0.105, PLAP activator 0.9, PostGolgi yeast 3.6, PostGolgi ctrl 5.7 and Cav32 inh 0.728.
Screening COCCOc1cc(-n2ccnc2SC)c(Cl)cc1Cl returned DAT uptake mod 0.204, PLAP activator 1.2, PostGolgi yeast 5.0, PostGolgi ctrl 10.7 and Cav32 inh 0.533.
For CCOc1ccccc1NC(=O)C1CCN(S(=O)(=O)c2cccc3cccnc23)CC1 the results were PLAP activator 1.4, PostGolgi yeast -0.9 and PostGolgi ctrl 6.0.
For Cc1cc(C(=O)Cn2nnc3ccccc3c2=O)c(C)n1Cc1cccs1 the results were DAT uptake mod 1.28, PLAP activator 1.3, PostGolgi yeast -4.3, PostGolgi ctrl 7.1 and Cav32 inh -3.5*.
COc1ccc(Sc2cnn(-c3ccccc3)c(=O)c2Cl)cc1 was read as DAT uptake mod 0.0394, PLAP activator 1, PostGolgi yeast 0.0, PostGolgi ctrl 18.5 and Cav32 inh -0.5.
For CCCCOc1ccc(CNC(=S)N/N=C/c2ccc(OC)c(OC)c2)cc1 the results were DAT uptake mod 0.521, PLAP activator 1.7, PostGolgi yeast -5.9, PostGolgi ctrl 33.4* and Cav32 inh -0.548.
For CCOc1cc(CNCCSc2nnnn2C)cc(Br)c1OCc1ccccc1 the results were DAT uptake mod 1.01, PLAP activator 2*, PostGolgi yeast 5.1, PostGolgi ctrl 21.2 and Cav32 inh -2.22.
`Cn1c(CNc2ccc(Cl)cc2)nc2ccccc21` gave DAT uptake mod 0.652, PLAP activator 0.7, PostGolgi yeast -14.0, PostGolgi ctrl 20.2 and Cav32 inh -2.03.
Screening CN1CCN(C(=O)/C(=C\c2ccccc2)c2ccccc2)CC1 returned DAT uptake mod -0.8, PLAP activator 1.1, PostGolgi yeast -2.4, PostGolgi ctrl 5.1 and Cav32 inh 1.6.
`O=C(C1CC=CCC1)N1CCN(C(=O)C2CC=CCC2)CC1` (stereo not given) gave DAT uptake mod 0.881 and Cav32 inh -0.0682.
COc1cc(C[C@H](C)[C@H](C)Cc2ccc3c(c2)OCO3)ccc1O was read as DAT uptake mod -0.009 and Cav32 inh -0.116.
Screening c1ccc2c(c1)oc1c(N3CCN(Cc4ccc5c(c4)OCO5)CC3)ncnc12 returned DAT uptake mod 0.55, PLAP activator 1.5, PostGolgi yeast 7.3, PostGolgi ctrl 12.1 and Cav32 inh 0.202.
For O=C(Nc1ccc2c(c1)OCO2)c1ccc2nc[nH]c2c1 the results were DAT uptake mod -1.86*, PLAP activator 2*, PostGolgi yeast 4.0, PostGolgi ctrl 7.8 and Cav32 inh 0.687.
For C#C[C@]1(O)CC[C@H]2[C@@H]3CCC4=CC(=O)CC[C@@H]4[C@H]3CC[C@@]21C the results were DAT uptake mod 0.442.
For CCCN1C(=O)c2ccc(C(=O)NC3CCCCC3)cc2C1=O the results were DAT uptake mod -1.94, PLAP activator 0.9, PostGolgi yeast 0.3, PostGolgi ctrl 7.3 and Cav32 inh -1.14.
Screening CCCn1c(=O)[nH]c(=O)c2c1nc(-c1ccccc1)n2CCN1CCOCC1 returned DAT uptake mod -0.0872, PLAP activator 1.1, PostGolgi yeast -17.1, PostGolgi ctrl -1.0 and Cav32 inh 0.642.
For COC(C/C=C\C(=O)COCc1ccccc1)OC the results were DAT uptake mod -0.696 and Cav32 inh 1.4.
Screening Cc1ccc(C)c(OCC(=O)Nc2nc3ccc([N+](=O)[O-])cc3s2)c1C returned DAT uptake mod -0.542, PLAP activator 1.1, PostGolgi yeast 5.7, PostGolgi ctrl 34.2* and Cav32 inh -2.12.
Cc1ccccc1-n1nnnc1SCc1csc(-c2ccccc2)n1 was read as DAT uptake mod 1.08, PLAP activator 0.8, PostGolgi yeast -7.0, PostGolgi ctrl 24.9 and Cav32 inh -4.46*.
For COCC(=O)/C=C1\Sc2ccccc2N1C the results were DAT uptake mod 0.529, PLAP activator 0.8, PostGolgi yeast -0.9, PostGolgi ctrl 36.1* and Cav32 inh 1.
For CCCSC(=O)N(CC)CC(=O)Nc1c(CC)cccc1CC the results were DAT uptake mod -1.09, PLAP activator 1, PostGolgi yeast -4.2, PostGolgi ctrl 21.0 and Cav32 inh -1.9.
`O=C(c1cccc(N2C(=O)C3CC=CCC3C2=O)c1)N1CCCCCC1` (stereo not given) gave DAT uptake mod -8.8*, PostGolgi yeast 1.0, PostGolgi ctrl -3.6 and Cav32 inh 1.07.
Cc1nc(P(=O)(c2ccccc2)c2ccccc2)c(N2CCOCC2)o1 was read as DAT uptake mod -0.708, PLAP activator 1.4, PostGolgi yeast 2.0, PostGolgi ctrl 0.8 and Cav32 inh 0.93.
Screening Cc1ccc(C)c(NC(=S)NC(NC(=O)/C=C/c2ccccc2)C(Cl)(Cl)Cl)c1 (stereo not given) returned DAT uptake mod 0.0825, PLAP activator 0.9, PostGolgi yeast -3.7, PostGolgi ctrl -0.6 and Cav32 inh -6.9*.
`CCC(=O)c1ccc(O)c(OC)c1` gave DAT uptake mod 0.72 and Cav32 inh 0.00471.
